Test results: PubChem BioAssay (NCI)
The panel holds about 79,000 compounds, 15% with a hit somewhere; the sample as a whole holds those more often. Unmarked numbers belong to inactive results. No stated cut-off is given here; in the data, active means growth inhibition above about 70%; inactive means the rest.

Test: NCI Yeast Anticancer Drug Screen. Data for the cln2 rad14 strain (AID 165);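 further: 0% = growth equal to vehicle treated cultures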
Conditions: S. cerevisiae cln2 rad14 strain, at 50.0 µM, hits give high values
How it was run: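 Yeast carrying cln2 and rad14 alterations (cell cycle control and DNA damage repair) were exposed to compounds. Growth inhibition was measured against vehicle-treated controls.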

Row | SMILES | growth inhibition
1 | CC(=O)Nc1cccc2ccc([N+](=O)[O-])cc12 | 16.4%
2 | NC(=S)N/N=C/c1cc([N+](=O)[O-])ccc1O | 51%
3 | Brc1ncccn1 | 17.9%
4 | Cc1ccc(C)c(CNC(=O)NC(C)(C)C)c1 | -63.8%
5 | CCCCCCCCCCCCCCCCCC[N+](C)(C)Cc1c(Cl)c(Cl)c(Cl)c(Cl)c1Cl | -18.9%
6 | CC1C2CC(C/C2=N/O)C1(C)C (stereo not given) | 29.1%
7 | CC1(C(Cl)Cl)C=CC(=O)c2ccccc21 (stereo not given) | 15.3%
8 | Nc1ncnc2nc(N=Nc3ccc(S(=O)(=O)O)cc3)[nH]c12 | -23.4%
9 | Cc1ccc(C(C)(O)C2CC2)cc1 (stereo not given) | 18.6%
10 | Cc1ccc(S(=O)(=O)OCC23CCC(CC2)CC3)cc1 | -3.5%
11 | O=C(O)C(Cc1ccccc1)NS(=O)(=O)Cc1ccccc1 (stereo not given) | -4.9%
12 | OCCCNc1ncnc2[nH]ncc12 | 59%
13 | O=C(SCc1ccccc1)N(c1ccccc1)c1ccccc1 | 22.4%
14 | CCCOC(=O)c1cccnc1C(=O)OCCC | -22.4%
15 | CCOC(=O)Cn1/c(=N/N=C(\C)c2ccc([N+](=O)[O-])o2)sc2cc(Cl)ccc21 | 14.3%
16 | O=C(Nc1ccc(Cl)cc1)Nc1nnc(-c2cccc(-c3nnc(NC(=O)Nc4ccc(Cl)cc4)o3)c2)o1 | 21.7%
17 | CC(C)(C)CC(C)(C)N(CSc1ccc2ccccc2c1)CSc1ccc2ccccc2c1 | 13.6%
18 | C#CC(C)(CC)OC(C)=O (stereo not given) | -23%
19 | NS(=O)(=O)c1ccc(NC(=O)c2cccn3c(=O)c4ccccc4nc23)cc1 | 27.2%
20 | Cc1cc2ccccc2c[n+]1CC(=O)CC([O-])(C(F)(F)F)C(F)(F)F | 4.1%

Row | SMILES | growth inhibition
21 | Brc1ccc(-c2[nH]c3ccccc3c2N=Nc2ccccc2)cc1 | -7%
22 | C1CCC2(CC1)CCCO2 | 10.5%
23 | CCOC(O)C(F)(F)F (stereo not given) | 15.8%
24 | CCOC(=O)c1ccnc(F)c1 | -8.8%
25 | O=C(O)c1ccccc1/C=N\N(CCO)C1=NCCN1 | -25.1%
26 | OC(COc1ccc2ccccc2c1)COc1ccc2ccccc2c1 | -16.3%
27 | O=C(CN1CCN(c2ccccc2)CC1)N1CCc2c([nH]c3ccccc23)C1c1cccnc1 (stereo not given) | 28.6%
28 | CCc1nc(N)nc(N)c1-c1ccc2nn(-c3ccccc3)[n+]([O-])c2c1 | 14.8%
29 | O=C(CCCO)c1nc2ccccc2s1 | -8.55%
30 | COc1ccc2c(c1OC)C(Cc1ccccc1)N1CCc3cc4c(cc3C1C2)OCO4 (stereo not given) | 50.8%
31 | CC(c1ccccc1)C1OCCO1 (stereo not given) | -30.8%
32 | O=C1c2ccccc2-c2cccc3ccc(-c4ccccc4)c1c23 | -2.85%
33 | O=[N+]([O-])c1ccc(NC(CO)C(O)C(O)C(O)CO)c([N+](=O)[O-])c1 (stereo not given) | -6.45%
34 | CC(=O)Nc1ccc(S(=O)(=O)N=S(C)C)cc1 | -21.6%
35 | CNC(=O)C(C)Oc1ccc(OCC2CCCCC2)cc1 (stereo not given) | -35.5%
36 | Cc1cccc(Cl)c1NC(=O)C(Cl)Cl | 4.55%
37 | COc1cc(/C=C/C=C(C(=O)O)C(=O)O)cc(OC)c1OC | -11.4%
38 | COC(=O)C1Cc2cc3c(cc2C1=O)CCC3 (stereo not given) | 6.75%
39 | CCOC(=O)Nc1ccc(C2OCCS2)cc1 (stereo not given) | -0.65%
40 | CC[C@@H]1CN(C)[C@H]2Cc3c([nH]c4ccccc34)C(=O)C[C@H]1C2C(=O)OC (stereo not given in full) | -47.3%

Test: NCI Yeast Anticancer Drug Screen. Data for the bub3 strain (AID 167)
Conditions: S. cerevisiae bub3 mutant strain, at 50.0 µM, hits give high values
How it was run: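 Part of a panel of yeast mutants defective in DNA damage repair or cell cycle regulation. Each strain is grown with compound, and inhibition is calculated relative to solvent-treated cultures.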

Row | SMILES | growth inhibition
41 | CC(=O)Nc1cccc2ccc([N+](=O)[O-])cc12 | -5.7%
42 | NC(=S)N/N=C/c1cc([N+](=O)[O-])ccc1O | 8.5%
43 | Brc1ncccn1 | 7.75%
44 | Cc1ccc(C)c(CNC(=O)NC(C)(C)C)c1 | -11.2%
45 | CCCCCCCCCCCCCCCCCC[N+](C)(C)Cc1c(Cl)c(Cl)c(Cl)c(Cl)c1Cl | 24.6%
46 | CC1C2CC(C/C2=N/O)C1(C)C (stereo not given) | 11.3%
47 | CC1(C(Cl)Cl)C=CC(=O)c2ccccc21 (stereo not given) | 12.3%
48 | Nc1ncnc2nc(N=Nc3ccc(S(=O)(=O)O)cc3)[nH]c12 | -6.35%
49 | Cc1ccc(C(C)(O)C2CC2)cc1 (stereo not given) | -35.8%
50 | Cc1ccc(S(=O)(=O)OCC23CCC(CC2)CC3)cc1 | 39.6%
51 | O=C(O)C(Cc1ccccc1)NS(=O)(=O)Cc1ccccc1 (stereo not given) | -8.2%
52 | OCCCNc1ncnc2[nH]ncc12 | -4.9%
53 | O=C(SCc1ccccc1)N(c1ccccc1)c1ccccc1 | 12.4%
54 | CCCOC(=O)c1cccnc1C(=O)OCCC | -2.5%
55 | CCOC(=O)Cn1/c(=N/N=C(\C)c2ccc([N+](=O)[O-])o2)sc2cc(Cl)ccc21 | -4.15%
56 | O=C(Nc1ccc(Cl)cc1)Nc1nnc(-c2cccc(-c3nnc(NC(=O)Nc4ccc(Cl)cc4)o3)c2)o1 | -3.5%
57 | CC(C)(C)CC(C)(C)N(CSc1ccc2ccccc2c1)CSc1ccc2ccccc2c1 | -0.45%
58 | C#CC(C)(CC)OC(C)=O (stereo not given) | 19.9%
59 | NS(=O)(=O)c1ccc(NC(=O)c2cccn3c(=O)c4ccccc4nc23)cc1 | -0.25%
60 | Cc1cc2ccccc2c[n+]1CC(=O)CC([O-])(C(F)(F)F)C(F)(F)F | 16.4%

Row | SMILES | growth inhibition
61 | Brc1ccc(-c2[nH]c3ccccc3c2N=Nc2ccccc2)cc1 | -11.1%
62 | C1CCC2(CC1)CCCO2 | 23.6%
63 | CCOC(O)C(F)(F)F (stereo not given) | 0.45%
64 | CCOC(=O)c1ccnc(F)c1 | 1%
65 | O=C(O)c1ccccc1/C=N\N(CCO)C1=NCCN1 | 2.95%
66 | OC(COc1ccc2ccccc2c1)COc1ccc2ccccc2c1 | -11.6%
67 | O=C(CN1CCN(c2ccccc2)CC1)N1CCc2c([nH]c3ccccc23)C1c1cccnc1 (stereo not given) | 4.35%
68 | CCc1nc(N)nc(N)c1-c1ccc2nn(-c3ccccc3)[n+]([O-])c2c1 | 14%
69 | O=C(CCCO)c1nc2ccccc2s1 | 11.8%
70 | COc1ccc2c(c1OC)C(Cc1ccccc1)N1CCc3cc4c(cc3C1C2)OCO4 (stereo not given) | 51.6%
71 | CC(c1ccccc1)C1OCCO1 (stereo not given) | -28.2%
72 | O=C1c2ccccc2-c2cccc3ccc(-c4ccccc4)c1c23 | -7.25%
73 | O=[N+]([O-])c1ccc(NC(CO)C(O)C(O)C(O)CO)c([N+](=O)[O-])c1 (stereo not given) | 3.2%
74 | CC(=O)Nc1ccc(S(=O)(=O)N=S(C)C)cc1 | -40%
75 | CNC(=O)C(C)Oc1ccc(OCC2CCCCC2)cc1 (stereo not given) | -46.9%
76 | Cc1cccc(Cl)c1NC(=O)C(Cl)Cl | 17.3%
77 | COc1cc(/C=C/C=C(C(=O)O)C(=O)O)cc(OC)c1OC | -6.2%
78 | COC(=O)C1Cc2cc3c(cc2C1=O)CCC3 (stereo not given) | 20.4%
79 | CCOC(=O)Nc1ccc(C2OCCS2)cc1 (stereo not given) | -19.8%
80 | CC[C@@H]1CN(C)[C@H]2Cc3c([nH]c4ccccc34)C(=O)C[C@H]1C2C(=O)OC (stereo not given in full) | -26.2%
